Source: PubChem BioAssay
L3MBTL1 inh – L3MBTL1 (human) inhibition; 230,000 tested, 0.66% active; Q9Y468; AlphaScreen L3MBTL1–H3K9me1 peptide binding; Potency, µM (series often up to 57.1 µM), for inactives: top-dose activity, negative = inhibition, most hits filed as inhibitors; further: on the % scale 0 is the no-effect control and ±100 the full control effect; nearly all actives have a fitted effect of over 60% in size
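AlphaScreen proximity signal between nickel-chelate acceptor and streptavidin donor beads (final 10 ug/mL) reports binding of 50 nM L3MBTL1 to 75 nM biotin-H3 K9me1 peptide; complex incubated with compounds 30 min at room temperature; cefsulodin titration as control.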
HP1b chromo inh – inhibitors of HP1-beta chromodomain binding to methylated histone tails. AlphaScreen HP1-beta / biotin-H3K9me3 peptide binding. Potency, µM (highest dose often 114 µM), for the others: at the top dose activity change, negative = inhibition, actives largely listed as inhibitors. 390,000 tested, 0.56% active. AID 540317; further: nearly all actives have a fitted effect of over 70% in size
Target sequence (P83916 whole entry, looked up): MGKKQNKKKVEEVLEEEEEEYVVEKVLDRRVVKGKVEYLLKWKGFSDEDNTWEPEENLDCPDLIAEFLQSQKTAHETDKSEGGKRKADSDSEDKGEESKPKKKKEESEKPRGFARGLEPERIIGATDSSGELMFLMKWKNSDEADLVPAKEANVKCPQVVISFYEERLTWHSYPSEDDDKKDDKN
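AlphaScreen: HP1-beta (50 nM) preformed 30 min with biotin-H3(1-18)K9me3 peptide (50 nM) in PBS pH 7.4, 0.01% Tween-20. Compound added for 30 min at RT, then streptavidin donor/nickel chelate acceptor beads (10 ug/mL) for 30 min.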
JMJD2A Tudor inh – blocks the human JMJD2A Tudor domain; O75164; AlphaScreen JMJD2A-Tudor / H3K4me3 peptide binding; Potency, µM (doses to about 114 µM), for the others: at the highest dose activity change, negative = inhibition, hits mostly inhibitors; 390,000 tested, 4.4% active; AID 504339; further: on the % scale 0 is the no-effect control and ±100 the full control effect; nearly all actives have a fitted effect of over 50% in size
BAZ2B block – BAZ2B (human) inhibition; Q9UIF8; AlphaScreen BAZ2B-H3K14Ac peptide displacement; Potency, µM (highest dose often 114 µM), without a hit: at the highest dose activity change, negative = inhibition, hits mostly inhibitors; 360,000 tested, 4.4% active; further: on the % scale 0 is the no-effect control and ±100 the full control effect; nearly all actives have a fitted effect of over 60% in size
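BAZ2B 50 nM plus b-H3(5-23)K14Ac 50 nM, PBS pH 7.4/0.01% Tween-20, 30 min RT; compound added (max 110 uM), 30 min RT; streptavidin donor/Ni-chelate acceptor beads 10 ug/mL final, 20 min dark; AlphaScreen read.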
G9a block – G9a (human) methyltransferase inhibition; G9a H3K9 monomethylation, AlphaScreen, 2 h; Potency, µM (series often up to 102 µM), without a hit: top-dose activity, negative = inhibition, usual class: inhibitors; 350,000 tested, 8.8% active; further: on the % scale 0 is the no-effect control and ±100 the full control effect; nearly all actives have a fitted effect of over 75% in size
Target sequence (Q96KQ7 913-1193 limits assumed): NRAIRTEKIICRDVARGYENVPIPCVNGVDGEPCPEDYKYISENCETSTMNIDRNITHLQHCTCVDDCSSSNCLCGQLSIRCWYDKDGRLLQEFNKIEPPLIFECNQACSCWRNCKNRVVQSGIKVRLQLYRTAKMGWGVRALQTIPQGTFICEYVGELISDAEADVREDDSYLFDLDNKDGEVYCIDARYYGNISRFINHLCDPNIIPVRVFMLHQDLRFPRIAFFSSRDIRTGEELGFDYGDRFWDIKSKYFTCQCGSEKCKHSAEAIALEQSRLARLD
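AlphaScreen read-out: biotin-H3K9 peptide (500 nM) methylation by 20 nM enzyme with 20 uM SAM, 2 h at room temperature after 15 min compound preincubation; anti-monomethyl H3K9 antibody plus donor/acceptor beads, 10 min dark.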
Sfp PPTase inh – blocks B. subtilis Sfp PPTase activity. Biochemical Sfp PPTase activity, qHTS. AID 1490. Q9F4F7. 310,000 tested, 3.5% active. Potency, µM, inactives show largest response in the series, negative = inhibition, hits mostly inhibitors;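 further: the enzyme is Sfp with the accession as filed and its product quenches rhodamine fluorescence; 0% = enzyme reaction without inhibitor and -100% = no enzyme wells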
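Buffer: 50 mM Hepes-Na pH 7.6, 10 mM MgCl2, 0.01% Nonidet P-40, 0.01% BSA. Enzyme 15 nM, pre-exposed to compound 15 min; substrates then added and fluorescence change tracked over 30 min.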
* hit, by the source's call; ? = inconclusive; nt = not tested or not shown; [ ] = remark or other dose. In the library only some 12% were active in any assay of this set; here they are far more common. The call rests on the fitted dose curve; in most records, active means well fitted curve in the direction sought with a large enough effect; inconclusive means small, poorly fitted or top-dose-only effect, or another doubt; inactive means no such curve, though single readings can be large; an effect the other way counts as inactive or inconclusive. Potency means the concentration at half of the fitted maximal effect.

SMILES | L3MBTL1 inh | HP1b chromo inh | JMJD2A Tudor inh | BAZ2B block | G9a block | Sfp PPTase inh
O=C(NCC(c1cccs1)N1CCOCC1)c1cc([N+](=O)[O-])ccc1Cl (stereo not drawn) | -4% | 28% | -5% | 9% | 45µM* | -6%
CCCn1cc(S(=O)(=O)c2ccccc2)c(=O)c2cc(CC)ccc21 | nt | 46% | -6% | -15% | -17% | 1%
COc1ccccc1/C=N\NC(=O)c1c(C)nc2ccc(Cl)cn12 | 6% | 22% | -6% | 11% | 0%[59 µM] | 19%
Cc1nn(S(=O)(=O)c2ccc(C(C)C)cc2)c(C)c1S(=O)(=O)N1CCCCCC1 | nt | 23%[57 µM] | -11% | -15% | 2%[59 µM] | nt
COc1ccc(C(=O)N(Cc2sccc2C)C2CCS(=O)(=O)C2)cc1Cl (stereo not drawn) | nt | 41% | -13% | -8% | -16%[59 µM] | nt
CC(=O)c1ccc(/C=C/c2nc3ccccc3n2C)o1 | 25% | 21% | -3% | 12% | -7%[12.7 µM] | 50µM*
CCOC(=O)c1sc2ncn(C(C)C(=O)OCC)c(=O)c2c1C (stereo not drawn) | nt | 34% | 10% | -8% | 5%[59 µM] | -2%
S=C(N/N=C/c1ccccc1)N1CCOCC1 | ? | 20% | 89µM* | ? | ? | -9%
Cc1cc(O)c(C(C[N+](=O)[O-])c2ccc(Cl)cc2Cl)c(=O)o1 (stereo not drawn) | nt | 16% | -14% | ? | 4.5µM* | ?
O=C(CNC(=O)c1ccc([N+](=O)[O-])cc1)OC(C(=O)Nc1cc(C(F)(F)F)ccc1Cl)c1ccccc1 (stereo not drawn) | nt | nt | -22% | nt | nt | nt
Cc1nc2sc(C(c3ccccc3)N3CCN(C(=O)c4ccco4)CC3)c(O)n2n1 (stereo not drawn) | -12% | 29% | -4% | -5% | -3%[59 µM] | 3%
COC(=O)c1cc(=O)n(CCc2ccccc2F)c(=Nc2ccc(F)c(Cl)c2)s1 | nt | 3% | ? | ? | 40µM* | 3%
CCN(C(=O)Cn1cc(S(=O)(=O)Cc2ccccc2Cl)c2ccccc21)c1ccccc1 | nt | 6% | -7% | 1% | -19%[59 µM] | nt
Cc1ccc2c(c1)c1c(c(=O)n(-c3ccccc3)c(=O)n1Cc1ccccc1C)n2C | nt | 34% | -19% | -11% | -7%[59 µM] | nt
CCOc1cc(/C=C2\CN(CC)C/C(=C\c3ccc(O)c(OCC)c3)C2=O)ccc1O | nt | -20%[57 µM] | 56µM* | 50µM* | 28µM* | -14%
CS(=O)(=O)c1ccccc1-c1nnc(NC(=O)c2ccco2)o1 | -1% | 14% | 20µM* | 50µM* | 14µM* | nt
CN(C)/N=C/c1ccc(/C=N/NC(N)=S)o1 | -4% | 17% | -21% | nt | ? | 45µM*
COc1ccc(NC(=S)NCc2cccn2C)cc1 | -20% | -21% | -31% | 35µM* | 50µM* | ?
Cc1ccccc1-c1noc(-c2ccc(N3CCN(C)CC3)c([N+](=O)[O-])c2)n1 | nt | -7% | -15% | -11% | -9%[59 µM] | nt
COc1ccc(OC)c(NC(=O)c2cnn(-c3ccc(C)cc3)c2C2CCNCC2)c1 | nt | -3% | 79µM* | ? | ? | nt
CN(C)c1ccc(NC(=O)/C=C/c2ccccc2Cl)cc1 | -14% | -20% | -28% | -7% | 1.1µM* | 1%
CCOC(=O)c1c(NC(=O)CSc2nnc(-c3ccco3)o2)sc(C)c1C | -13% | 4% | -11% | -29%[57.1 µM] | -40% | 50µM*
CC(C)c1ccc(NC2CCCN(C(=O)c3ccccc3-c3ncc[nH]3)C2)cc1 (stereo not drawn) | nt | 0% | ? | 56µM* | 45µM* | 1%
C=CCc1cc(Cl)ccc1OCCNCCCOC | 11% | ? | 2.5µM* | 3% | 20µM* | -2%
COc1ccc(-c2cc(C(F)(F)F)n3nc(C(=O)Nc4sc5c(c4C(=O)OC(C)C)CCC(C)C5)cc3n2)cc1 (stereo not drawn) | nt | 36% | 2% | 3% | -22%[59 µM] | nt
SMILES | L3MBTL1 inh | HP1b chromo inh | JMJD2A Tudor inh | BAZ2B block | G9a block | Sfp PPTase inh
CCOC(=O)c1c(NC(=O)Cc2cccs2)sc2c1CCCC2 | -1% | 65% | 13% | 17% | 12% | 32µM*
COc1cccc(CNC(=O)C2=C(C)C(=O)OC23CCCCCC3)c1 | nt | 30% | -17% | -1% | -5%[59 µM] | nt
Fc1ccccc1Sc1ccccc1CNC1=NCCN1 | 23% | ? | ? | -10% | 7.1µM* | -12%
CCOC(=O)c1c(/N=C/c2ccccc2O)sc2c1CCC2 | -3% | -7% | -27% | -30% | 71µM* | -14%
Cc1cccc(N2C(=O)N(CC(=O)C(C)(C)C)c3ccccc3S2(=O)=O)c1C | nt | 8% | -17% | -7% | 9%[59 µM] | nt
N#C/C(=C\c1ccccc1)C(=O)Nc1ccccn1 | nt | 63% | -15% | 2% | 2% | 4%
C=CCn1c(SCC(=O)O)nnc1-c1cccc(Cl)c1 | 3% | 55% | 4% | 2% | 2%[12.7 µM] | 15%
CC1=NN(C(=O)c2ccc(Cl)cc2)C(O)(c2ccccc2)C1 (stereo not drawn) | ? | 27% | ? | 50µM* | nt | 13%
COc1cc(OC)c(OC)cc1/C=N/NC(=O)c1cc(-c2cccn2C)n[nH]1 | -25% | 28% | 15% | -28% | -43%[59 µM] | ?
CC(=O)C1=C(O)C(=O)N(CCC(=O)O)C1c1ccccc1[N+](=O)[O-] (stereo not drawn) | -1% | 3% | -26% | ? | -24%[59 µM] | 11µM*
CN(C)c1ccc(NC(=O)CN2CCC(NC(=O)C3CCCCC3)CC2)cc1 | nt | -18% | ? | -38% | ? | 0%
CC(C)(C)OC(=O)N1CCC(c2c(C(=O)NCC3CCN(C4CCCC4)C3)cnn2-c2ccc(F)cc2)CC1 (stereo not drawn) | nt | 23% | -26% | -10% | 9%[59 µM] | 15%
CN(C)CCCN1C(=O)C(=O)/C(=C(/O)c2ccccc2)C1c1ccccn1 (stereo not drawn) | 1% | nt | nt | -1% | -65% | 7%
CC(C)NC(=O)N1CC2(CCN(S(=O)(=O)c3ccccc3)CC2)C1 | nt | nt | nt | nt | 7%[12.7 µM] | 4%
O=C(NC1CCSc2ccccc21)c1cc([N+](=O)[O-])ccc1N1CCOCC1 (stereo not drawn) | -6% | -12% | -21% | -29% | 56µM* | nt
Cn1cccc1C1C(C#N)=C(N)OC2=C1C(=O)CCC2 (stereo not drawn) | 33% | -14% | -22% | ? | -8%[12.7 µM] | 40µM*
